Screening data as filed in PubChem BioAssay.
Most compounds without a hit are left out; they make up all but 8.8% or so of the library.
HTT cytoprotect = protects HTT-Q103 PC12 cells, measured by ATP. AID 1471. Potency, µM (series often up to 56.4 µM), for the others: cytoprotection (ATP increase), usual class: activators. PC12 HTT-Q103 induced, cytoprotection, ATP luminescence, 40 h. 0.14% of 230,000 active; active = well fitted curve in the direction sought with a large enough effect; inconclusive = small, poorly fitted or top-dose-only effect, or another doubt; inactive = no such curve, though single readings can be large; an effect the other way counts as inactive or inconclusive; note: % of control where 0% means no effect; nearly all actives have a fitted effect of over 45% in size
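PC12 cells with ecdysone-inducible HTT exon 1 Q103-GFP, induced with 100 nM tebufenozide and co-treated with library compounds in a dose series (1536-well, 1500 cells/well). Cytoprotection read as ATP content by ATPlite luminescence.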
HTT aggregate = inhibitors of mutant huntingtin aggregate formation in PC12 cells. PC12 HttQ103-GFP aggregates, Acumen cytometry, 40 h. Potency, µM (titrated, usually from 46.1 µM), inactives show at the top dose activity change, negative = inhibition, hits mostly inhibitors. 1.1% of 220,000 active; active = well fitted curve in the direction sought with a large enough effect; inconclusive = small, poorly fitted or top-dose-only effect, or another doubt; inactive = no such curve, though single readings can be large; an effect the other way counts as inactive or inconclusive; note: % is set by controls: 0 for no effect and ±100 for the full control effect; nearly all actives have a fitted effect of over 60% in size
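Compounds (qHTS titration) were added to PC12 cells expressing an ecdysone-driven HTT exon 1 Q103–GFP fusion after induction with 100 nM tebufenozide. Aggregate formation was measured as GFP objects in cell lysates.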
Lamin A splicing = modulators of lamin A splicing | AID 1487 | HeLa LMNA splicing GFP/RFP minigene ratio, 48 h | Potency, µM (top dose mostly 46.1 µM), for inactives: top-dose ratio change, negative = inhibition, most hits filed as inhibitors | 0.01% of 200,000 active; active = well fitted inhibition curve with a large enough effect in the signal ratio, with a control signal flat, not every such curve was filed as active; inconclusive = small, poorly fitted or top-dose-only effect, or effect the other way, or a change in a side signal; the % refers to the signal ratio; note: % is set by controls: 0 for no effect and ±100 for the full control effect
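S3 HeLa stable clones carrying a lamin A-EGFP splicing minigene plus DsRed2 were seeded at 600 cells/well in Opti-MEM with 2% FBS, pin-dosed and incubated 48 h at 37°C. Acumen cytometry (488 nm) gave the GFP/RFP total-intensity ratio.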
HPGD inh = inhibitors of human 15-hydroxyprostaglandin dehydrogenase (HPGD); P15428; purified HPGD, NADH fluorescence kinetic, PGE2 substrate; Potency, µM, without a hit: at the highest dose activity change, negative = inhibition, hits mostly inhibitors; 4.3% of 150,000 active; AID 894; note: % is set by controls: 0 for no effect and ±100 for the full control effect
Target sequence (P15428 whole entry, looked up): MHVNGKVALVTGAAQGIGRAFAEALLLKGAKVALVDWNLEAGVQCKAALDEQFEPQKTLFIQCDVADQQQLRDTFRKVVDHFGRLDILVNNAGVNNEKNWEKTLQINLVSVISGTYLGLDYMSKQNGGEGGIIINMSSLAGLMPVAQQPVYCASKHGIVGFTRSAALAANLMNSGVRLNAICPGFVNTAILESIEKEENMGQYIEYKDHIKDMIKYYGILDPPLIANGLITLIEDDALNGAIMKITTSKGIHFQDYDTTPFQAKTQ
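NADH formation kinetics: reaction with 30 uM PGE2 and 1 mM NAD+ (final), 20 nM enzyme, Tris-HCl pH 8 with Tween 20, after 15 min compound preincubation at room temperature. Fluorescence change, last versus first of five reads.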
ALDH1A1 block = ALDH1A1 (human) enzyme inhibition; 7.3% of 220,000 active; Purified ALDH1A1, NADH fluorescence, propionaldehyde substrate; P00352; Potency, µM (series often up to 75.3 µM), for inactives: at the highest dose activity, negative = inhibition, actives largely listed as inhibitors;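 note: plate controls were no enzyme wells and a reference inhibitor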
Target sequence (P00352 whole entry, looked up): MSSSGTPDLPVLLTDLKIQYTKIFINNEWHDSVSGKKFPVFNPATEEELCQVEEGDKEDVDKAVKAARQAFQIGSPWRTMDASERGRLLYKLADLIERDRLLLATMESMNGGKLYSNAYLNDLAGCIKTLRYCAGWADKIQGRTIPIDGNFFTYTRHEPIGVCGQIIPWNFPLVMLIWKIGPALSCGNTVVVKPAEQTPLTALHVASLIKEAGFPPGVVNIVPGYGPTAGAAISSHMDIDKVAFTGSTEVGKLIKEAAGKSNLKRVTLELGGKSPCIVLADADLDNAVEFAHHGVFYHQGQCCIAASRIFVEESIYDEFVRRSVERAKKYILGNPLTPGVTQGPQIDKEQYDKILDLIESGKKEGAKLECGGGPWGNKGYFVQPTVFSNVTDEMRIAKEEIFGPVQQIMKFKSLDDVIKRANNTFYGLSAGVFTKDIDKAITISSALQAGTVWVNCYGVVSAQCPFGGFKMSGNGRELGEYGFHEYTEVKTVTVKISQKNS
* marks the source's active call; other numbers are inactive results; ? = inconclusive; / = not tested or not shown; ! = not active in a repeat; [ ] = another dose, or the depositor's remark. Unless noted, calls come from the whole dose curve; as a rule, active = well fitted inhibition curve with a large enough effect (not every such curve was filed as active); inconclusive = small, poorly fitted or top-dose-only effect, or another doubt; inactive = no such curve, though single readings can be large or run the other way. Potency is the fitted concentration of half-maximal effect.

SMILES | HTT cytoprotect | HTT aggregate | Lamin A splicing | HPGD inh | ALDH1A1 block
COc1ccc2nc3c(cc2c1)Cc1ccccc1-3 | -119.1% | / | / | ? | ?
Cc1csc(NC(=O)c2nc(-c3ccccc3)n(-c3ccccc3)n2)n1 | 26.5% | -18.3% | ? | -7.5% | 14.1µM*
COc1ccc(CNc2cc(-c3ccccc3C)ncn2)c(OC)c1 | -35.0% | / | ? | / | -13.0%
CCOc1ccc(Sc2cc(C(=O)NCCc3ccc(OC)c(OC)c3)c3ccccc3n2)cc1 | / | / | -0.4%[46 µM] | / | /
Cc1ccc(-n2nc(C)c3c2OC(N)=C(C#N)C3c2ccncc2)cc1 (configuration not stated) | 2.0%[10 µM] | 7.9% | -16.9% | -6.8% | ?
O=C(CC(=O)c1cccc([N+](=O)[O-])c1)Nc1ccccc1Cl | 15.9% | 25.7% | / | / | 3.55µM*
CCS(=O)(=O)N1CCCC(C(=O)NC2CCCCC2C)C1 (configuration not stated) | 2.1% | 8.4% | 8.9%[0.0737 µM] | 1.2% | 0.1%
C=C[C@@]1(C)CC(=O)[C@@]2(O)[C@@]3(C)[C@@H](O)CCC(C)(C)[C@@H]3[C@H](OC(=O)CCN(C)C)[C@H](OC(C)=O)[C@@]2(C)O1 | 39.8µM* | / | / | -11.8% | ?
Cc1ccc(NC(=O)COC(=O)CCC(=O)c2cccs2)c(C)c1 | -14.6% | -2.3% | ? | / | 18.6%
COc1ccc(-n2nnc3c(=O)n(Cc4cccc(C)c4)cnc32)cc1 | -20.5%[0.074 µM] | 21.4% | 13.4% | 15.8µM* | -14.7%
COC(=O)N[C@@H](c1cccc(C)c1)C(C(C)=O)C(=O)OC (some centres not stated) | -32.3% | / | / | -10.9% | 14.9%
O=C(N/N=C/c1cc([N+](=O)[O-])ccc1O)C1CCCCC1 | -21.2%[10 µM] | 10µM* | -7.2% | -13.7% | -15.1%
N#Cc1nccnc1S(=O)(=O)c1cccs1 | -22.5%[10 µM] | -38.6%[9.22 µM] | ? | / | 0.447µM*
O=C1c2ccccc2CC[C@H]1CNCCc1ccc(O)cc1 | -79.0% | / | / | -4.0% | ?
CC(C)C(NC(=O)c1ccc(Cl)cc1)C(=O)NC1=NCCS1 (configuration not stated) | -1.3%[10 µM] | -9.1% | -2.8% | 2.4% | -8.3%
CC1=C(C(=O)Nc2ccccc2C)C(c2cccnc2)n2nc(SCc3ccccc3)nc2N1 (configuration not stated) | / | / | 9.1%[46 µM] | / | /
CCCOC(=O)c1ccc(O)cc1 | -39.4% | -8.6% | ? | -4.9% | 10µM*!
Cc1nonc1OC(C)CNc1ccc([N+](=O)[O-])cc1 (configuration not stated) | -1.7% | ? | 27.0% | 28.2µM* | ?
COc1ccc(/C=C2\CCC/C(=C\C=N\N(C)C)C2=O)cc1 | ? | -8.8% | / | / | 3.98µM*
Cc1ccc(CNS(=O)(=O)c2ccc(C(C)(C)C)cc2)n1C | 10.5% | ? | 8.1% | -11.0% | 8.91µM*
Cc1nc(SC2CC(=O)N(c3ccc([N+](=O)[O-])cc3)C2=O)nc2c1CCCC2 (configuration not stated) | -17.4% | 24.5% | 4.2% | -19.1% | 1.78µM*
COc1ccc2c(c1)C(=O)[C@@H](OC(=O)NS(=O)(=O)c1ccc(C)cc1)[C@H](c1ccc(OC)c(Br)c1)O2 | -33.2% | / | / | -3.1% | 4.0%
CC(C)NS(=O)(=O)c1ccc(CCC(=O)Nc2ccc3c(c2)OCO3)cc1 | 9.5% | -11.6% | -12.1% | -12.3% | 0.398µM*
CN(C)S(=O)(=O)N(CC(=O)Nc1ccc(F)c(F)c1)c1ccccc1 | 15.5% | ? | -9.0% | -0.4% | 5.9%
CN(CCC#N)C(=O)CSc1nnc(-c2ccco2)n1N | -4.0% | 30.7% | -17.5%[46 µM] | / | 9.0%
SMILES | HTT cytoprotect | HTT aggregate | Lamin A splicing | HPGD inh | ALDH1A1 block
COc1cccc(Nc2ncc3nc(C)c(=O)n(C4CC4)c3n2)c1 | -32.8% | / | -15.2% | / | 18.1%
Cc1cc(C)n2nc(/C(C#N)=C/c3ccccn3)c(C#N)c2n1 | -3.7%[10 µM] | ? | ? | / | 14.1µM*
CCCN(CC1CC1)C(=O)CSc1nnc(-c2ccco2)n1N | ? | 10.7% | / | / | 31.6µM*
CCN(CC)c1ccc(C=Nc2ccc(N(C)C)cc2)c(O)c1 | -10.6% | ? | -6.8% | -2.3% | ?
CCN(CC)S(=O)(=O)c1ccc(N/N=C/c2cc(OC)ccc2O)nc1 | -88.4%[10 µM] | 2.82µM* | ? | -4.5% | 3.8%
CC1C/C(=N\NC(=O)c2ccc(NS(=O)(=O)c3ccc(Br)cc3)cc2)CC(C)(C)C1 (configuration not stated) | 6.5%[10 µM] | 8.4% | -3.8% | -5.6% | 3.55µM*
O=[N+]([O-])c1ccccc1Oc1ccccc1Cl | -11.0%[10 µM] | -10.0% | 1.5% | 31.6µM* | 10.2%
Cc1cccc(C(=O)N2CCc3cc(CNS(=O)(=O)c4ccc(F)c(Cl)c4)ccc32)c1 | / | / | 11.6%[46 µM] | / | /
CC1(C)Cc2c(sc3c2c(=N)n(Cc2ccco2)c(=O)n3Cc2ccccc2)CO1 | -25.4% | ? | 18.2% | -8.1% | ?
S=c1nc[nH]c2c1sc1nc(N3CCOCC3)c3c(c12)CCCC3 | -71.2% | 13.6% | ? | / | 1.41µM*
O=C(CN1CCN(C2CCCCC2)CC1)Nc1cccc2ccccc12 | 10.8%[10 µM] | 14.9% | 2.0%[46 µM] | / | ?
Cc1ccc(CN2CCCn3nc(C(=O)NCc4cc(C)ccc4C)cc3C2=O)cc1 | / | / | -18.6%[46 µM] | / | /
O=C(CN1C2=NCCN2c2ccccc21)c1ccc(Br)s1 | 19.3%[10 µM] | -1.8% | ? | -12.8% | 0.3%
CC(C)(C)C(=O)NC(=S)Nc1cc(C(F)(F)F)ccc1N1CCOCC1 | -13.5% | -5.9% | 11.0% | -7.0% | 18.9µM*
O=C(CCc1nc(-c2ccccc2)no1)NCc1cccnc1 | -3.9% | 0.0% | -7.1% | -6.7% | 1.2%
CN(C)c1ccc(C(c2nnnn2CCOC(=O)Nc2ccc(Cl)cc2)N2CCOCC2)cc1 (configuration not stated) | -13.8% | 4.4% | 10.6% | -24.6% | 25.1µM*
O=C(NNc1c(Cl)cccc1Cl)c1cccs1 | 3.9%[10 µM] | 0.9%[9.22 µM] | / | / | 25.1µM*
O=C(c1cccnc1)N1CCc2ccccc21 | -5.6% | 4.4% | -10.7% | -0.3% | 1.4%
CCCNC(=O)c1ccc(SC)cc1OC | -4.6% | 2.4% | -3.8% | 25.1µM* | ?
Cn1c(=S)c2[nH]c(SCCN3C(=O)c4ccccc4C3=O)nc2n(C)c1=O | 0.4%[10 µM] | / | / | -12.5% | 7.5%[13.5 µM]
